Bioassay records from PubChem BioAssay.
Sampled rows, rich in hits. Any-hit rate of the full collection: about 1.2%.
KAT2A inh – qHTS Assay for Inhibitors of GCN5L2; 0.21% of 390,000 active; GCN5L2 HAT assay, ThioGlo1 CoA-SH fluorescence; Potency, µM (titrated, usually from 58.9 µM), inactives show at the highest dose activity change, negative = inhibition, hits mostly inhibitors; Histone acetyltransferase KAT2A (Homo sapiens), Q92830; AID 504327, 2011; also: potency is read from the fitted curve at half-maximal effect
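GCN5L2 (20nM final) in 50mM HEPES, 0.1mM EDTA pH 7.5, 0.01% Tween-20 was preincubated 15 min at room temperature with compound, then given ThioGlo1 (50uM), H3(1-25) peptide (75uM) and acetyl-CoA (70uM); CoA-thiol fluorescence (Ex340/Em540) was read at 0 and 20 min.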
Pin1 inh – qHTS Assay to Find Inhibitors of Pin1; Peptidyl-prolyl cis-trans isomerase NIMA-interacting 1 (Homo sapiens), Q13526; AID 504891, 2011; Pin1 FP peptide displacement, HiFluor488, 10 min; Potency, µM (highest dose often 115 µM), for the others: at the top dose activity, negative = inhibition, usual class: inhibitors; 0.009% of 390,000 active; active = well fitted inhibition curve with a large enough effect in the polarisation, with a control signal flat, not every such curve was filed as active; inconclusive = small, poorly fitted or top-dose-only effect, or effect the other way, or a change in a side signal; inactive = no such curve, though single readings can be large or run the other way; the % refers to the polarisation; also: potency is read from the fitted curve at half-maximal effect
RGS4 inhibitor – Inhibitors of Regulator of G Protein Signaling (RGS) 4: qHTS; Transcreener GDP fluorescence polarization, RGS4-accelerated GTP hydrolysis; Potency, µM (top dose mostly 114 µM), for inactives: at the top dose activity change, negative = inhibition, usual class: inhibitors; 0.039% of 390,000 active; also: potency is read from the fitted curve at half-maximal effect; nearly all actives have a fitted effect of over 75% in size
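MLSMR compounds (23 nl, pin-transferred) preincubated 10 min at room temperature with a 500nM (2x) first reagent, then RGS4 at 900nM (2x) plus Transcreener GDP mix added; fluorescence polarization (620/688 nm) read before and after 90 min at 30 °C.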
KCNH2 3.1 block – qHTS for Inhibitors of KCHN2 3.1: Mutant qHTS | Potassium voltage-gated channel subfamily H member 2, brain isoform KCNH2 3.1 (human) | U2OS KCNH2 3.1, thallium flux FluxOr; stronger effect = lower value | activity change, % (tested at about 1.8 µM) | 0.95% of 340,000 active | AID 720553, 2013;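 active = maximum activity change below -70%; inconclusive = maximum activity change from -70% to -50%; inactive = maximum activity change above -50%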;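 also: thallium influx rate constant from kinetic fluorescence after stimulation buffer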
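Thallium flux via FluxOr fluorescence (Red40 quencher, 45 min loading) in U2OS cells virally expressing the KCNH2 3.1 isoform (1.77 x 10^8 /mL virus, overnight at 37 C). Rate constants from 2-min kinetic reads post-stimulation, normalised to positive and negative controls.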
KCNH2 WT inh – qHTS for Inhibitors of KCHN2 3.1: Wildtype qHTS | activity change, % at 1.84 µM | 0.37% of 340,000 active | U2OS, BacMam KCNH2, thallium flux FluxOr; stronger effect = lower value | Voltage-gated inwardly rectifying potassium channel KCNH2 (Homo sapiens), Q12809 | AID 720551, 2013;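 active = maximum activity change below -70%; inconclusive = maximum activity change between -70% and -50%; inactive = maximum activity change above -50%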
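U2OS cells were transduced with wild-type KCNH2 virus (2.03 x 10^8 / mL) for 4 h at room temperature, then cultured overnight at 37 C. Thallium flux was read with FluxOr dye. Rate constants were normalized to DMSO controls.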
Tb PGK inh – qHTS Assay to Find Inhibitors of Phosphoglycerate Kinase; 0.043% of 380,000 active; Phosphoglycerate kinase, glycosomal (Trypanosoma brucei brucei), P07378; Potency, µM (series often up to 57.5 µM), for inactives: at the top dose activity change, negative = inhibition, usual class: inhibitors; AID 602233, 2012; PGK/GAPDH coupled, Kinase-Glo luminescence, 60 min; also: potency is read from the fitted curve at half-maximal effect; nearly all actives have a fitted effect of over 60% in size
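Recombinant glycosomal PGK reaction used 1,3-bisphosphoglycerate generated in-well by GAPDH (100nM final) in 100mM TEA pH 7.6, 5mM MgCl2, 0.01% Tween-20. After 60 minutes at room temperature, ATP was read by Kinase-Glo Plus luminescence end-point.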
Starred values were filed as active, the others as inactive; i = inactive; ? = inconclusive; / = no result given; ! = not active in a repeat; [ ] = remark or other dose. Unless noted, calls follow the shape of the dose curve; as a rule, active = well fitted curve in the direction sought with a large enough effect; inconclusive = small, poorly fitted or top-dose-only effect, or another doubt; inactive = no such curve, though single readings can be large; an effect the other way counts as inactive or inconclusive. % is scaled to controls: 0 for no effect and ±100 for the full control effect.

SMILES | KAT2A inh | Pin1 inh | RGS4 inhibitor | KCNH2 3.1 block | KCNH2 WT inh | Tb PGK inh
Cc1cc(N2CCOCC2)nc2ccc(NC(=S)NC(C)C)cc12 | 4% | -1% | 0% | 11 | 11 | 1%
Cc1ccc(C(=O)N/C(=C\c2ccc(Cl)cc2)C(=O)NCCCN2CCOCC2)cc1 | -1% | 1% | -4% | -103* | -141* | -8%
Cc1ccc(S(=O)(=O)N(C)c2ccc(OCC(=O)OCc3nnc(-c4ccccc4)o3)cc2)cc1 | / | 3% | 8% | -88* | 68 | -3%
O=C(NCc1ccccc1Cl)C1CCCN(C(=O)c2cnn(-c3ccccc3)c2-n2cccc2)C1 (configuration not stated) | 2% | -3% | 1% | / | / | -4%
Cc1ccc(NC(=O)Cn2c(=O)n(Cc3ccccc3)c(=O)c3c(C)c(C(=O)N(C)C)sc32)c(C)c1 | -12% | 0% | -1% | / | / | -5%
CCC(C)c1ccc(NC(=O)Nc2cnccn2)cc1 (configuration not stated) | -8% | 0% | -2% | -12 | -281* | -11%
CCCN1CCC(=O)N([C@H](CSc2ccc(Br)cc2)c2ccccc2)CC1 | -11% | 2% | -16% | -116* | -130* | i
CCc1nn2c(=O)cc(N3C(C)CNCC3C)nc2s1 (configuration not stated) | / | 6% | / | / | / | /
O=C(NCCc1nc2ccccc2[nH]1)/C(=C/c1ccco1)NC(=O)c1ccccc1Br | 1% | 1% | -9% | -23 | -6 | i
CCOC(=O)C1OC1C(=O)N[C@@H](CC(C)C)C(=O)NCCC(C)C (some centres not stated) | 0% | / | / | / | / | /
Cc1ccc(-n2ncc3c(=O)n(CC(=O)NCc4ccco4)cnc32)cc1C | -1% | 24% | -21% | -85* | 0 | 2%
CCCCN1CC(=O)N2[C@H](c3ccc(Cl)cc3)[C@@H]3C(=O)N(CC)C(=O)[C@@H]3[C@]2(C)C1=O | -4% | -6% | -18% | -115* | 0 | -4%
Cc1ccc(CN2CCC(c3cc(-c4cccs4)n[nH]3)CC2)cc1 | 1% | -1% | -28% | -113* | -71* | 7%
Cc1c(NC(=O)C23CC4CC(CC(C)(C4)C2)C3)c(=O)n(-c2ccccc2)n1C | 20µM* | 0% | 18%[11.4 µM] | 3 | -2 | -6%
O=c1c2cc(C(F)(F)F)ccc2sn1-c1ccccc1 | / | / | / | -22 | 1 | -9%
O=c1nc(-c2ccccc2)cc(C(F)(F)F)[nH]1 | 3% | 1% | -8% | -11 | -4 | -9%[11.5 µM]
O=C(O)c1cc(O)c2c(c1)[C@@H]([C@H]1c3cc(C(=O)O)cc(O)c3C(=O)c3c(O[C@@H]4O[C@H](CO)[C@@H](O)[C@H](O)[C@H]4O)cccc31)c1cccc(OC3O[C@H](CO)[C@@H](O)[C@H](O)[C@H]3O)c1C2=O (some centres not stated) | 0.5µM* | / | ? | 4 | -3 | ?
O=c1[nH]c(SCc2c(F)cccc2Cl)nc2c1CCCC2 | -2% | 3% | 9% | / | / | /
CCCN1CNc2c(c(=O)[nH]c(=S)n2CCc2ccc(C)cc2C)C1 | / | -9% | -3% | / | / | /
Cc1ccc(N(C(=O)CNC(=O)c2ccco2)C(C(=O)NCC2CCCO2)c2ccccc2)cc1C (configuration not stated) | -2% | 0% | 21% | 11 | -14 | 0%
CCCOc1ccc(NC(=O)CC2C(=O)N(c3ccccc3)C(=O)N2CCC(C)C)cc1 (configuration not stated) | -8% | -3% | 4% | / | / | i
Cc1ccc(S(=O)(=O)N(C)c2ccc(OC(=O)COc3ccccc3)cc2)cc1 | -5% | 10% | -32% | 4 | -6 | -5%
COc1ccc(S(=O)(=O)N2CCC(Oc3ccc(-n4cnnn4)cc3)CC2)cc1OC | -3% | -1% | 16% | / | / | 1%
Cc1ccc2c(Sc3ccc(Cl)cc3)c(C(=O)N3CCCCC3)[nH]c2c1 | -3% | 53% | -27% | / | / | -9%
COc1ccc(CCN(C)C(=O)/C=C/c2c(Cl)nc3ccccn23)cc1OC | -8% | 0% | 9% | 9 | 2 | -7%
SMILES | KAT2A inh | Pin1 inh | RGS4 inhibitor | KCNH2 3.1 block | KCNH2 WT inh | Tb PGK inh
Cc1ccccc1-c1nn[nH]n1 | 0% | 0% | -1% | 1 | 5 | -6%
CC(C)N(C(=O)c1sc2cc([N+](=O)[O-])ccc2c1Cl)C(C)C | -1% | 0% | -21% | 2 | 21 | -2%
O=C(O)COc1ccc2c(c1)O/C(=C\c1ccco1)C2=O | -16% | ? | -2% | 3 | 4 | 28µM*
COc1cc(-c2nnc(SCC(=O)N(C)C3CCCCC3)o2)cc(OC)c1OC | -6% | 30% | -1% | / | / | -7%
Cc1cccc(N2CCN(C(=O)CCS(=O)(=O)c3ccc(Br)cc3)CC2C)c1 (configuration not stated) | ? | -14% | 8% | -18 | 1 | ?
CCOc1ccc(CN(CCO)CCO)cc1[N+](=O)[O-] | 17% | 0% | -8% | -76* | 9 | i
COc1ccc(NC(=O)NCCCN2CCN(c3cc(C)ccc3C)CC2)cc1 | -10% | -3% | -12% | -92* | 39 | -1%
CC1(C(=O)N2CCN(C(=O)c3ccco3)CC2)CC1(Br)Br (configuration not stated) | 6.3µM* | -7% | 7% | -2 | -6 | -2%
Cc1ccc(NC(=O)c2c(C(=O)Nc3ccccc3)sc3nc(C)cc(=O)n23)cc1 | -6% | 2% | -5% | -103* | 4 | 2%
CCN(Cc1ccccc1)C(=O)Cn1c(=O)oc2cc(S(=O)(=O)N3CCCCCC3)ccc21 | -4% | ? | -37% | / | / | /
O=C(CCCCCn1c(=O)[nH]c2ccccc2c1=O)NCCCN1CCN(c2ccccc2F)CC1 | 0% | -11% | 23% | -70* | ? | -6%
CC1CCN(Cc2c(C(=O)N/N=C/c3ccc(OC(C)C)cc3)nnn2-c2nonc2N)CC1 | ? | 5% | 8% | -112* | 1 | 4%
CCc1nnc(SCc2cccc(Cl)c2)c2cc3sccc3n12 | -11% | 9% | 20% | / | / | /
CCOC(=O)N(O)c1ccc(C=Cc2ccccc2)cc1 | / | 2% | -11% | / | 8 | 28µM*
Cn1nccc1NC(=O)Nc1ccc(Cl)cc1 | -1% | 4% | -11% | -86* | -9 | -7%
